This is a sample that favours compounds with a hit; in the whole collection about 19% have one here.
HT1080-NT tox: kills 2HG-producing HT-1080-NT fibrosarcoma cells | AID 686970 | 360,000 tested, 1.6% active | Potency, µM (titrated, usually from 46.1 µM), most hits filed as cytotoxic | HT-1080-NT fibrosarcoma viability, CellTiter-Glo ATP luminescence, 48 h;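 note: NT is the 2HG producing partner of a matched IDH1 knockdown line; nearly all actives have a fitted effect of over 55% in size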
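Viability by CellTiter-Glo luminescence after 48 h compound exposure at 37C of HT-1080-NT cells (750/well, RPMI, 5% FBS). % activity scaled between DMSO wells and medium-only wells, then curve-fitted and categorized by curve class.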
TDP1 cell noCPT: qHTS for Inhibitors of human tyrosyl-DNA phosphodiesterase 1 (TDP1): qHTS in cells in absence of CPT | Potency, µM (series often up to 46.2 µM), usual class: inhibitors | 420,000 tested, 15% active | DT40 Tdp1-/- hTDP1 cells, no CPT, ATP luminescence, 48 h; note: nearly all actives have a fitted effect of over 55% in size
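DT40 Tdp1-/-;hTDP1 cells, no CPT (DMSO vehicle only), 400 cells/well; compounds pin-transferred; ≥48 hr, 37 °C; CellTiter-Glo 30 min RT dark, luminescence read.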
IL1B secr inh: inhibitors of inflammasome signaling (IL-1 beta secretion); activity change, % at 57.5 µM; 360,000 tested, 4.7% active; THP-1 LPS/ATP IL-1B secretion, AlphaLISA, 16 h; active compounds read low; in the data active = activity change below about -50%; inconclusive = mostly about -30% to -49%
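Secreted IL-1B measured by AlphaLISA bead assay after 16 h compound exposure of THP-1 cells; compounds (final up to 57.5 uM) added 1 h before LPS (250 ng/mL) and ATP (1.25 mM) stimulation; lower signal means less secretion.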
DT40 TDP1 CPT: DT40-hTDP1 cell growth loss with CPT; Potency, µM (doses to about 46.2 µM), most hits filed as inhibitors; chicken DT40 Tdp1-/-;hTDP1 cells + 20 nM CPT, ATP luminescence, 48 h; 420,000 tested, 12% active; AID 686979; note: nearly all actives have a fitted effect of over 55% in size
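Cell growth measured by CellTiter-Glo luminescence after a minimum 48 h, 37 C compound exposure with 20 nM CPT in Tdp1-knockout DT40 cells stably expressing hTDP1, seeded 400/well; qHTS titration format.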
HT1080 IDH1KD tx: kills HT-1080 cells with IDH1 knockdown; HT-1080 IDH1 knockdown viability, ATP luminescence, 48 h; 360,000 tested, 2% active; Potency, µM (top dose mostly 46.1 µM), usual class: cytotoxic; AID 686971
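After a 2 h attachment period, IDH1KD HT-1080 cells took pin-transferred compound for 48 h at 37 °C; ATP-based luminescence after 10 min room-temperature reagent incubation reported viability.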
Each line names hits and unclear results; the compound was inactive in the other large screens. Unless noted, calls come from the whole dose curve; as a rule, active = well fitted curve in the direction sought with a large enough effect; inconclusive = small, poorly fitted or top-dose-only effect, or another doubt; inactive = no such curve, though single readings can be large; an effect the other way counts as inactive or inconclusive.

Cc1cccc(-n2ncc3c2CCCC3NC(=O)C2CCOCC2)c1C (centres undefined)	HT1080-NT tox inconclusive, TDP1 cell noCPT 15µM, DT40 TDP1 CPT inconclusive
COc1ccc(OC)c(C(C(=O)NCc2ccco2)N(C(=O)Cn2nnc3ccccc32)C2CC2)c1 (centres undefined)	TDP1 cell noCPT 16µM, DT40 TDP1 CPT 13µM
O=C(CSc1cn(CC(=O)N2CCCCC2)c2ccccc12)NCc1ccccc1Cl	TDP1 cell noCPT inconclusive, DT40 TDP1 CPT 23µM (no result: HT1080-NT tox, IL1B secr inh, HT1080 IDH1KD tx)
COc1cc(-c2c(-c3ccsc3)sc3ccccc23)cc(OC)c1OC	none
Cc1ccc2c(c1)N(C(=O)CCC(=O)NCCCN1CCOCC1)CC(C)O2 (centres undefined)	none
CC1=NN(c2ccccc2)C(=O)C1C(=O)c1cc([N+](=O)[O-])cc([N+](=O)[O-])c1 (centres undefined)	none
Nc1ncc(-c2ccccc2)c(-c2ccc(O)cc2O)n1	HT1080-NT tox inconclusive, TDP1 cell noCPT inconclusive, IL1B secr inh -92, HT1080 IDH1KD tx inconclusive
Cn1c(=O)c(=O)n(C)c2cc(N3CCOCC3)c(NS(=O)(=O)c3ccc(F)c(Cl)c3)cc21	TDP1 cell noCPT inconclusive, DT40 TDP1 CPT inconclusive
CCOC(=O)C1CCCCN1C(=O)c1ccc(-n2cc(NC(=O)c3cccnc3)cn2)cc1 (centres undefined)	TDP1 cell noCPT inconclusive (no result: HT1080-NT tox, IL1B secr inh, HT1080 IDH1KD tx)
CCOC(=O)c1ccc(N2C(=O)CC(N(C)CCc3ccc(OC)c(OC)c3)C2=O)cc1 (centres undefined)	TDP1 cell noCPT inconclusive, DT40 TDP1 CPT 16µM
COc1cccc(-c2oc3c(c2C(=O)OCCN2CCCCC2)C(O)CCC3)c1 (centres undefined)	TDP1 cell noCPT inconclusive, DT40 TDP1 CPT inconclusive
CC(=O)/C(C#N)=C1\NC(=O)C(Cc2ccc(F)cc2)S1 (centres undefined)	TDP1 cell noCPT 1.3µM, DT40 TDP1 CPT inconclusive
COc1ccc(C(NC(=O)CN2C(=O)NC3(CCc4ccccc43)C2=O)c2ccc(OC)cc2)cc1 (centres undefined)	TDP1 cell noCPT inconclusive, IL1B secr inh -63.9, DT40 TDP1 CPT inconclusive
CC(C)Cc1ccc(S(=O)(=O)N2CCN(c3ccccn3)CC2)cc1	none
Nc1cc2c(cc1[N+](=O)[O-])-c1ccccc1C2=NO	TDP1 cell noCPT 8.2µM, DT40 TDP1 CPT 21µM
CCOc1ccc(NS(=O)(=O)c2ccc(NC(=S)NC(=O)C(C)C)cc2)cc1	HT1080-NT tox inconclusive, TDP1 cell noCPT inconclusive, DT40 TDP1 CPT 20.6µM, HT1080 IDH1KD tx inconclusive
O=C(OCC(=O)N1CCC(c2ccccc2)=N1)c1ccc(Cl)s1	none
COc1ccc(CCNC(=O)COc2cc(O)c3c(c2)OC(C)(C)CC3=O)cc1OC	TDP1 cell noCPT 18µM, DT40 TDP1 CPT inconclusive
COCCNC(=O)CCN1N=C(c2ccccc2)CCC1=O	none
Cc1ccc(C(=O)Nc2ccccc2C(=O)O)cc1S(=O)(=O)Nc1ccccc1	TDP1 cell noCPT 23µM
CSCCC1NC(=O)C(C(C)=NNC(N)=O)=C1O (centres undefined)	TDP1 cell noCPT 16µM, DT40 TDP1 CPT inconclusive
COc1ccc(CN2CCC(C(=O)NC(c3ccc4c(c3)OCO4)c3ccccn3)CC2)cc1 (centres undefined)	none
Cn1cc(CN2CCC(C(=O)NC(c3ccc(F)cc3)c3ccc4ccccc4n3)CC2)c2ccccc21 (centres undefined)	HT1080-NT tox 23.1µM, TDP1 cell noCPT 7.31µM, IL1B secr inh -80.7, DT40 TDP1 CPT 11.6µM, HT1080 IDH1KD tx 16.4µM
CCCc1cc(=O)[nH]c(SCC(=O)c2ccc3c(c2)NC(=O)CO3)n1	none
C/C=C(\CS(=O)(=O)c1ccccc1)S(=O)(=O)c1ccccc1	TDP1 cell noCPT 29µM, IL1B secr inh inconclusive, DT40 TDP1 CPT inconclusive, HT1080 IDH1KD tx inconclusive
CCN(CC)S(=O)(=O)c1ccc2[nH]c(=O)cc(C(=O)NCC3CCCO3)c2c1 (centres undefined)	none
CCOc1ccc(NC(=O)Nc2cccnc2)cc1	TDP1 cell noCPT inconclusive, DT40 TDP1 CPT inconclusive
CNc1cnc(-c2ccc(O)c(OC)c2)cn1	TDP1 cell noCPT inconclusive, IL1B secr inh -61.2, DT40 TDP1 CPT 16.4µM
Cc1[nH]c2ccccc2c1/C=N/NC(=O)c1cccs1	DT40 TDP1 CPT inconclusive
CC1CN(C(=O)c2cc(S(=O)(=O)N(C)c3ccc(F)cc3)ccc2Cl)CC(C)O1 (centres undefined)	TDP1 cell noCPT 1µM, DT40 TDP1 CPT 2.3µM
COCCN(C(=O)CCl)C(C(=O)NC1CCCCC1)c1ccccc1C (centres undefined)	HT1080-NT tox inconclusive, TDP1 cell noCPT 2.1µM, IL1B secr inh -101, DT40 TDP1 CPT 2.9µM, HT1080 IDH1KD tx 13µM
COc1ccc(NC(=O)CC2C(=O)N(c3ccccc3)C(=O)N2Cc2cccnc2)cc1 (centres undefined)	none (no result: HT1080-NT tox, IL1B secr inh, HT1080 IDH1KD tx)
Cc1nc2ccccc2nc1OCC(=O)Nc1ccc2ccccc2c1	TDP1 cell noCPT inconclusive
COc1ccc(N2CCN(C(=O)c3cn(C4CCCC4)c(=O)c4c3c3ccccc3n4C)CC2)cc1	TDP1 cell noCPT 16µM, DT40 TDP1 CPT 16µM, HT1080 IDH1KD tx inconclusive
COc1ccc(CCN2CN(S(=O)(=O)c3ccccc3)c3nc4ccccc4nc32)cc1OC	TDP1 cell noCPT 18µM, DT40 TDP1 CPT 21µM
CC(C)C[C@@H](CN1CCCC1CN1C(=S)NC[C@@H]1Cc1ccc(O)cc1)N1C[C@H](Cc2ccc(O)cc2)N(CC2CCCCCC2)C1=S (some centres undefined)	HT1080-NT tox 23µM, TDP1 cell noCPT 8.2µM, IL1B secr inh -83, DT40 TDP1 CPT 15µM, HT1080 IDH1KD tx inconclusive
O=C(O)c1ccc(N=c2oc3cc(O)ccc3cc2C(=O)NCc2ccccc2)cc1	none
CCc1cccc(CC)c1NC(=O)c1ccc(-c2cc(Cl)ccc2Cl)o1	TDP1 cell noCPT inconclusive, DT40 TDP1 CPT inconclusive
COC(=O)NNC(=O)Cc1cccc2ccccc12	none
Cc1ccc(Cl)cc1NC(=O)C1CCCN(S(=O)(=O)c2c(C)noc2C)C1 (centres undefined)	TDP1 cell noCPT inconclusive, DT40 TDP1 CPT inconclusive
O=C(C[C@@H]1C/C=C\CC[C@@H](Cc2ccc(F)cc2)C(=O)OC[C@@H]2CCCN2C1=O)NCCO	TDP1 cell noCPT inconclusive
Cc1ccc(S(=O)(=O)N2CCOCC2)cc1C(=O)N1CC(C)OC(C)C1 (centres undefined)	none
COc1ccc(CN2CCN(C(=O)c3cccs3)CC2)cc1	IL1B secr inh -87
CCOc1cccc(C(=O)Nc2ccc(NC(=O)c3ccc(Br)cc3)cc2)c1	none (no result: HT1080-NT tox, IL1B secr inh, HT1080 IDH1KD tx)
Clc1ccc2ncnc(NCc3ccc4c(c3)OCO4)c2c1	TDP1 cell noCPT 2.5µM, DT40 TDP1 CPT 3.2µM (no result: HT1080-NT tox, IL1B secr inh, HT1080 IDH1KD tx)
O=C1C=CN(Cc2ccccc2)C(c2ccccc2)C1 (centres undefined)	DT40 TDP1 CPT inconclusive
COc1ccc(-c2noc(CSc3nnc(-c4ccncc4)n3-c3ccc(C)c(C)c3)n2)cc1	TDP1 cell noCPT 13µM, DT40 TDP1 CPT 14.6µM (no result: HT1080-NT tox, IL1B secr inh, HT1080 IDH1KD tx)
CCOc1ccc(S(=O)(=O)NN2Cc3ccccc3C2=N)cc1	none
C=CCn1c(SCc2nc3ccccc3c(=O)[nH]2)nc2scc(C3CC3)c2c1=O	TDP1 cell noCPT 16µM, DT40 TDP1 CPT 15µM
